Screening data: PubChem, National Center for Advancing Translational Sciences (NCATS)
FLuc inh: blocks purified firefly luciferase enzyme activity | hit rate 2.5% among 76,000 | purified P. pyralis luciferase, luminescence, biochemical | AID 1347043 | Potency, µM (series often up to 115 µM), usual class: inhibitors | P08659; note: potency is the fitted concentration of half-maximal effect; % is set by controls: 0 for no effect and ±100 for the full control effect; nearly all actives have a fitted effect of over 65% in size
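Purified 10nM P. pyralis luciferase with 10uM D-luciferin and 10uM ATP in 50mM Tris acetate pH 7.5, 10mM Mg acetate, 0.01% Tween-20, 0.05% BSA. qHTS titration; luminescence read by CCD imager.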
HEK cytotox: HEK 293 cell cytotoxicity; HEK 293 viability, ATP luminescence (CellTiter-Glo), 48-72 h; Potency, µM (series often up to 115 µM), for the others: top-dose activity change, negative = cytotoxicity, usual class: inhibitors; hit rate 6.6% among 94,000; note: potency is the fitted concentration of half-maximal effect; % is set by controls: 0 for no effect and ±100 for the full control effect; nearly all actives have a fitted effect of over 60% in size
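ATP-coupled CellTiter-Glo luminescence served as viability read-out, recorded 10 min after reagent addition at room temperature. HEK 293 cells, 250 cells/well, had been incubated with pintool-transferred compound for 48 or 72 hr at 37 degree Celsius.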
NPR1 antag: blocks ANP-stimulated signaling of human Npr1 receptor; Potency, µM (titrated, usually from 46.3 µM), for the others: at the highest dose activity change, negative = inhibition, actives largely listed as inhibitors; AID 1347048; HEK293 hNpr1 GloSensor cGMP, ANP-stimulated luminescence; hit rate 1.6% among 76,000; calls by dose curve; note: potency is the fitted concentration of half-maximal effect; % is set by controls: 0 for no effect and ±100 for the full control effect; nearly all actives have a fitted effect of over 60% in size
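HEK293 cells stably expressing human Npr1 and cGMP GloSensor pGS-40F, loaded 2 h with 2% GloSensor reagent, given compound 30 min at room temperature. Luminescence read before and 20 min after 0.1 nM hNppA.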
GPT2 inhibitor: inhibitors of human GPT2 alanine aminotransferase | Q8TD30 | Recombinant GPT2, coupled pyruvate oxidase/HRP Amplex Red fluorescence | Potency, µM (titrated, usually from 57.7 µM), inactives show at the highest dose activity change, negative = inhibition, actives largely listed as inhibitors | hit rate 0.25% among 100,000 | AID 1671188; note: potency is the fitted concentration of half-maximal effect; % is set by controls: 0 for no effect and ±100 for the full control effect; nearly all actives have a fitted effect of over 60% in size
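Fluorescence of coupled pyruvate oxidase/HRP/Amplex Red system (50uM Amplex, 30 min, dark) reports pyruvate formed by GPT2. Enzyme reaction: 10ng/uL GPT2, 2mM L-alanine, 250uM a-KG, 30 min room temperature, pH 7.5; 50uM AOA control.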
3T3 cytotox: NIH 3T3 cell cytotoxicity. NIH 3T3 viability, CellTiter-Glo ATP luminescence, 48-72 h. Potency, µM (highest dose often 96.7 µM), for the others: at the top dose activity change, negative = cytotoxicity, actives largely listed as inhibitors. hit rate 4.3% among 94,000; note: potency is the fitted concentration of half-maximal effect; % is set by controls: 0 for no effect and ±100 for the full control effect; nearly all actives have a fitted effect of over 55% in size
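Cells were seeded at 400 per well, treated with pin-transferred compound, and kept 48 or 72 hr at 37 °C before CellTiter-Glo addition and luminescence imaging of cellular ATP.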
Npr1 antag conf: confirmation of human Npr1 natriuretic peptide receptor antagonists | shares compounds with NPR1 antag | HEK293 hNpr1 cGMP GloSensor luminescence, ANP-stimulated | Potency, µM (top dose mostly 57.6 µM), without a hit: top-dose activity change, negative = inhibition, usual class: inhibitors | hit rate 76% among 1,400 | AID 1347044; calls by dose curve; note: potency is the fitted concentration of half-maximal effect; nearly all actives have a fitted effect of over 70% in size
NPR2 antag: antagonizes human Npr2, subtype selectivity check | shares compounds with NPR1 antag | HEK293 hNpr2 GloSensor cGMP luminescence, CNP-stimulated | hit rate 67% among 1,400 | Potency, µM (titrated, usually from 57.6 µM), without a hit: at the top dose activity change, negative = inhibition, most hits filed as inhibitors; calls by dose curve; note: potency is the fitted concentration of half-maximal effect; nearly all actives have a fitted effect of over 70% in size
FLuc inh counter: FLuc enzyme inhibition, Npr1 counter-screen; shares compounds with NPR1 antag; purified FLuc enzyme, luminescence, Km substrate; Potency, µM (titrated, usually from 57.6 µM), for inactives: top-dose activity change, negative = inhibition, most hits filed as inhibitors; hit rate 0.7% among 1,400; AID 1347047; note: potency is the fitted concentration of half-maximal effect; series mostly up to about 58 µM; 0% is about no effect
GloSensor ctrl: reduces cGMP signal in GloSensor control cells; shares compounds with NPR1 antag; HEK293 GloSensor cGMP, SNP-stimulated, luminescence; Potency, µM (doses to about 57.6 µM), without a hit: top-dose activity change, negative = inhibition, usual class: inhibitors; hit rate 69% among 1,400; AID 1347051; calls by dose curve; note: potency is the fitted concentration of half-maximal effect; % is set by controls: 0 for no effect and ±100 for the full control effect; nearly all actives have a fitted effect of over 70% in size
GPT2 inh cnf: human alanine aminotransferase 2 inhibition, confirmatory. GPT2 enzyme, coupled Amplex Red pyruvate fluorescence. shares compounds with GPT2 inhibitor. AID 1671187. hit rate 90% among 95. Potency, µM, hits mostly inhibitors
* marks the source's active call; other numbers are inactive results; ! = not active in a repeat; [ ] = dose if it differs, or a comment. Only some compounds are listed: those with a hit (about 10% of all), similar ones and a draw of the others. Unless noted, calls come from the whole dose curve; as a rule, active = well fitted curve in the direction sought with a large enough effect; inconclusive = small, poorly fitted or top-dose-only effect, or another doubt; inactive = no such curve, though single readings can be large; an effect the other way counts as inactive or inconclusive.

`COCc1cn(C[C@H]2C[C@@H]3CCN2C[C@@H]3C(=O)N2CCCC2)nn1` gave FLuc inh inactive, HEK cytotox 4%[172 µM], NPR1 antag 4%[70.6 µM], GPT2 inhibitor -2%[88.5 µM] and 3T3 cytotox -6%[174 µM].
`CC(C)NC(=O)NC[C@H]1C[C@@H]2CCN1C[C@@H]2c1cc(-c2ccccc2)nn1C` gave FLuc inh inactive, HEK cytotox -2%[172 µM], NPR1 antag 3%[70.6 µM], GPT2 inhibitor -3%[88.5 µM] and 3T3 cytotox -3%[174 µM].
Screening O=C(C1CCC1)N1[C@H]2CC[C@@H]1c1cnc(-c3ccccc3)nc1C2 returned FLuc inh inactive, HEK cytotox inconclusive, NPR1 antag inconclusive, GPT2 inhibitor inactive and 3T3 cytotox -21%.
COc1ccc(CNC(=O)N2[C@H]3CC[C@@H]2c2cnc(-c4ccccc4)nc2C3)cc1 was read as FLuc inh inactive, HEK cytotox inconclusive, NPR1 antag 13µM*, GPT2 inhibitor -17%, 3T3 cytotox -43%, Npr1 antag conf 19µM*, NPR2 antag 19µM*, FLuc inh counter 2% and GloSensor ctrl 14µM*.
For COC1CCN(CC2CCCCCN2C(=O)Cc2cccc(F)c2)CC1 (stereo not drawn) the results were HEK cytotox -31%, GPT2 inhibitor inactive and 3T3 cytotox -19%.
Screening CN(Cc1ccccc1)C[C@H]1CN2CC[C@H]1C[C@@H]2CNC(=O)c1ccc(N(C)C)cc1 returned FLuc inh inactive, HEK cytotox inconclusive, NPR1 antag 0%[70.6 µM], GPT2 inhibitor inactive and 3T3 cytotox inconclusive.
Screening O=C1Nc2ccccc2C12CCN(Cc1ccc(C(F)(F)F)cc1)CC2 returned HEK cytotox inconclusive, GPT2 inhibitor -13%, 3T3 cytotox inconclusive, Npr1 antag conf 24µM*, NPR2 antag 24µM*, FLuc inh counter -1% and GloSensor ctrl 24µM*.
For Cc1ccsc1C(=O)N1[C@H]2CC[C@@H]1c1cnc(-c3ccc(F)cc3)nc1C2 the results were FLuc inh inactive, HEK cytotox inconclusive, NPR1 antag 5.6µM*, GPT2 inhibitor inactive, 3T3 cytotox inconclusive, Npr1 antag conf 7.7µM*, NPR2 antag 7.7µM*, FLuc inh counter 1% and GloSensor ctrl 6.1µM*.
For CC[C@H](C)[C@H](NC(=O)[C@H]1CCCCN1C)C(=O)N(COC(=O)CC(C)C)[C@H](C[C@@H](OC(C)=O)c1nc(C(=O)N[C@@H](Cc2ccc(O)cc2)C[C@H](C)C(=O)O)cs1)C(C)C the results were GPT2 inhibitor inactive[1.22 µM].
Screening COc1ccc(CC(=O)N2CCN(Cc3ccccc3-c3ccccc3F)CC2)cc1 returned HEK cytotox inconclusive, GPT2 inhibitor 3% and 3T3 cytotox inconclusive.
Screening c1ccc2c(c1)Nc1ccccc1S2 returned GPT2 inhibitor 11µM*! and GPT2 inh cnf 2.8*.
